NPC1 promoter act = activates the NPC1 promoter | Huh7 NPC1 promoter luciferase reporter, 24 h | actives 2.4% (n = 320,000) | Potency, µM (titrated, usually from 9.22 µM), without a hit: at the top dose activation, usual class: activators; further: % of control where 0% means no effect; nearly all actives have a fitted effect of over 60% in size
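Luminescence from an NPC1 promoter-driven luciferase reporter in stably transfected Huh7 cells was measured after 24 h compound treatment at 37 °C, followed by 10 min ambient incubation with luciferase detection reagent.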
Rab9 prom act = activators of Rab9 promoter | Huh7 Rab9 promoter-luciferase reporter, luminescence, 24 h | Potency, µM (highest dose often 9.22 µM), for inactives: at the highest dose activation, negative = inhibition, hits mostly activators | actives 2.8% (n = 320,000) | AID 485297; further: % of control where 0% means no effect; nearly all actives have a fitted effect of over 60% in size
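Luminescence read-out: Huh7 cells stably expressing Rab9-luciferase, treated 24 h with compound at 37 °C, then lysed with luciferase reagent for 10 min at ambient before reading.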
FLuc modulator = counter-screen for miR-21 project: firefly luciferase inhibitors or activators | P08659 | purified FLuc, Km substrates, luminescence inhibition | Potency, µM (highest dose often 57.5 µM), for inactives: at the highest dose activity change, negative = inhibition, usual class: inhibitors | actives 6.9% (n = 360,000) | AID 588342;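 further: plate controls were vehicle for no effect and reference inhibitor for full effect; nearly all actives have a fitted effect of over 55% in size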
Target sequence (P08659 whole entry, looked up): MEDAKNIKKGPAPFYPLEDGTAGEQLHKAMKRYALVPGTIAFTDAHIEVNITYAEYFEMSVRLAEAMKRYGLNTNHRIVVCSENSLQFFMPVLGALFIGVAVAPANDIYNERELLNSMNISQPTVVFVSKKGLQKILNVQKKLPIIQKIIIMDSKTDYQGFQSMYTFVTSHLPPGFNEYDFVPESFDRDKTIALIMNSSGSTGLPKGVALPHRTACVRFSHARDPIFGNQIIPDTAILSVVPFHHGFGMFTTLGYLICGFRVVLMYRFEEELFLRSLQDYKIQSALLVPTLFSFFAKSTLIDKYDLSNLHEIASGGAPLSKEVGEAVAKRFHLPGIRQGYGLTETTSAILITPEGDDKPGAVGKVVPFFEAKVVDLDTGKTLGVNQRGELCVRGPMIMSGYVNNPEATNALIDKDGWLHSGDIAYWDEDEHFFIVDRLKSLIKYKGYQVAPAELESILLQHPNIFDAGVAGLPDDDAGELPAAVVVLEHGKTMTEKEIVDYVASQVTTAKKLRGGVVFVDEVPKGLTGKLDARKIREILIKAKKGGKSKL
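Biochemical qHTS of compounds, final roughly 60 µM downward over six points, against 10 nM purified firefly luciferase using Km concentrations of substrates (10 uM D-luciferin, 10 uM ATP) in Tris acetate pH 7.5 buffer; luminescence output.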
ELG1 genotoxic = inducers of genotoxicity in HEK293T ELG1-luciferase cells; actives 1.3% (n = 330,000); HEK293T ELG1-luciferase reporter, luminescence, 16 h; Potency, µM (titrated, usually from 46 µM), for the others: top-dose activity change, positive = activation, actives largely listed as activators; further: % of control where 0% means no effect; nearly all actives have a fitted effect of over 60% in size
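16 hr compound incubation (37 °C, 5% CO2) of HEK293T cells carrying luciferase-tagged ELG1; luciferase then measured by ONE-Glo luminescence after 30 min at RT.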
SMN2 splice up = increases expression of the SMN2 splice variant. HEK293 SMN2-luciferase splicing reporter, luminescence, 30-36 h. actives 2.8% (n = 210,000). Potency, µM (series often up to 46.1 µM), for the others: at the highest dose activity change, positive = activation, most hits filed as activators. AID 1458; further: % of control where 0% means no effect; nearly all actives have a fitted effect of over 55% in size
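qHTS luciferase splicing reporter: luminescence rises when SMN2 exon 7 is included in transfected HEK293 cells. Compound exposure lasted 30-36 h at 37C, with 4.5 mM final sodium butyrate as control, followed by a ONE-Glo read.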
KinaseGlo FLuc = Kinase-Glo luciferase inhibition (counter-screen); Potency, µM (titrated, usually from 38.3 µM), inactives show top-dose activity change, negative = inhibition, actives largely listed as inhibitors; Q27757; actives 0.28% (n = 200,000); Kinase-Glo luciferase, ATP luminescence, 8 min; AID 1379; further: on the % scale 0 is the no-effect control and ±100 the full control effect; nearly all actives have a fitted effect of over 60% in size
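Compounds were added to a substrate mix at pH 7.2 (50 mM imidazole, 10 uM ATP, within the enzyme's linear range), followed by Kinase-Glo detection reagent; luminescence was measured after 8 minutes at ambient temperature.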
The depositor's hits bear a star; ? = inconclusive; / = not tested or not shown; [ ] = remark or other dose. Shown are actives, neighbours in structure and some others; about 7.5% of the full set was active somewhere. The call rests on the fitted dose curve; in most records, active means well fitted curve in the direction sought with a large enough effect; inconclusive means small, poorly fitted or top-dose-only effect, or another doubt; inactive means no such curve, though single readings can be large; an effect the other way counts as inactive or inconclusive. Potency means the concentration at half of the fitted maximal effect.

SMILES	NPC1 promoter act	Rab9 prom act	FLuc modulator	ELG1 genotoxic	SMN2 splice up	KinaseGlo FLuc
Cc1c(C(=O)NCC2CCCO2)oc2ccc3c(c12)C(=O)CC(C)(C)O3 (stereo unspecified)	?	2.5µM*	2.7µM*	?	/	-1%
COc1ccc(OCc2nnc(SCC(=O)Nc3cccc(C(C)=O)c3)o2)cc1	-3%	-1%	19µM*	-2%	/	/
COc1ccc(-c2nc3sc(CCNC(=O)C(=O)Nc4ccccc4C#N)c(C)n3n2)cc1	/	/	2%	/	/	/
CC(C)(C)OC(=O)N1CCC(c2c(C(=O)N3CCN(c4ccccc4F)CC3)cnn2-c2ccccc2Cl)CC1	/	/	3%	/	/	/
COc1ccccc1-c1cc(C(=O)NCCN2CCOCC2)no1	1%	-6%	-18%	5%	-4%	-6%
Cc1ccc([N+](=O)[O-])cc1S(=O)(=O)Nc1cccc(-c2ccc(N3CCOCC3)nn2)c1	20%	?	3µM*	9.2µM*	/	/
COc1ccc(CCNC(=O)CCCn2nc(C)c3sc4ccccc4c3c2=O)cc1OC	/	/	13µM*	/	/	/
COc1ccccc1OCC(=O)Nc1cccc(S(=O)(=O)NC2=NCCCCC2)c1	-1%	0%	-13%	0%	/	/
CSc1nc2ccc(NC(=O)C3=NN(c4ccccc4)C(=O)CC3)cc2s1	6%	0%	19µM*	0%	?	0%
Cc1ccc(NC(=O)c2oc3ccc(S(=O)(=O)N4CCCCCC4)cc3c2C)c(C)c1	/	/	0%	/	/	/
CCOC(=O)c1[nH]c2ccccc2c1NC(=O)c1ccc(OC(C)C)cc1	/	/	-4%	/	-15%	/
Cc1ccc(S(=O)(=O)N(C)C)cc1NC(=O)C(C)OC(=O)/C=C/c1cccs1 (stereo unspecified)	3%	-1%	?	-4%	/	/
O=C(CCSc1ccc(Cl)cc1)N1CCN(c2ncccn2)CC1	?	25%	19µM*	?	8%	-8%
O=C(COC(=O)/C=C/c1ccccc1[N+](=O)[O-])NNC(=O)c1ccc(F)cc1	-1%	-4%	-9%	2%	/	/
O=C(Nc1nc(-c2ccccn2)cs1)c1ncc(Cl)c(Cl)c1Cl	-5%	-2%	?	-10%	-10%	-3%
CC(C)(C)c1ccc(C(=O)NNC(=S)NCC2CCCO2)cc1 (stereo unspecified)	-1%	0%	-12%	0%	-28%	3%
CCc1ccc(-c2[nH]nc3nc(-c4cc(OC)ccc4OC)cc(C(=O)O)c23)cc1	/	/	1.9µM*	/	/	/
COc1ccc(/C=N/N=C/c2ccc(OC)c(OC)c2)cc1OC	0%	-1%	-1%	0%	2%	2%
O=C(CCc1ccccc1)Nc1cccnc1Cl	16%	25%	-15%	9%	/	/
O=C(NCCc1ccccn1)c1ccc(OC2CCN(CCc3ccccc3)CC2)cc1	3.2µM*	2.8µM*	19µM*	?	/	/
COc1ccc(CCNC(=O)c2nn(C)cc2Cl)cc1	20%	19%	?	?	11µM*	4%
CCC(=O)NC(=S)Nc1cccc(NC(=O)c2ccccc2C)c1	-3%	-5%	?	-1%	3%	1%
COc1cc(/C=N/NC(=S)NCc2ccco2)cc(OC)c1OC	-1%	-3%	0%	32%	35µM*	1%
Cc1ccc(NC(=O)CSc2nnc(-c3ccccn3)n2N)c(Br)c1	0%	0%	5%	-4%	/	/
Cc1ccc(-c2nc3ccccc3n3nnnc23)cc1	2%	1%	-16%	?	13µM*	1%
SMILES	NPC1 promoter act	Rab9 prom act	FLuc modulator	ELG1 genotoxic	SMN2 splice up	KinaseGlo FLuc
CC(=O)c1cc2c(C)c(C(=O)c3ccccc3)oc2cc1O	4µM*	1.6µM*	0.54µM*	?	-7%[1.84 µM]	-1%
CSc1cccc(NC(=O)Nc2ccccc2C(N)=O)c1	-5%	3%	11µM*	2%	/	/
C/C(=N/Nc1nc(-c2ccc(Cl)cc2)cs1)c1cccs1	18%	?	15µM*	17%	?	-9%
Clc1ccc(CSc2cc3c(nn2)-c2ccccc2CC3)cc1	?	28%	12µM*	6%	12%	4%
Cc1ccoc1C(=O)Nc1ccc2ccccc2c1	1µM*	0.45µM*	0.38µM*	?	/	/
COc1ccc2nc(N=Nc3ccc(N(C)C)cc3)sc2c1	0.32µM*	0.71µM*	0.067µM*	?	-5%	11µM*
CCN(CC(=O)Nc1c(F)cccc1F)C(=O)C1Cc2ccccc2CN1S(=O)(=O)CC (stereo unspecified)	0%	-3%	2%	-4%	/	/
O=C(Cc1nc2ccccc2[nH]c1=O)c1ccccc1	3.2µM*	1.4µM*	3.4µM*	?	11µM*	-20%
COc1ccc(-c2cc(=O)c3cc(OC)ccc3[nH]2)cc1	3.5µM*	1.4µM*	3.4µM*	9.2µM*	2.5µM*	?
Cc1cc(C)cc(NC(=O)Nc2ccc3c(c2)N(C)C(=O)CS3)c1	-2%	-2%	?	-16%	-11%	-2%
O=C(CSc1nccn1Cc1ccccc1)Nc1nc2ccccc2s1	/	/	17µM*	/	/	/
CCOc1ccc(CCNC(=O)c2c(C)oc3ncnc(N4CCOCC4)c23)cc1	/	/	5%	/	/	/
COCC(=O)Nc1c(C(=O)Nc2ccc(C)cc2)oc2ccccc12	/	/	-8%	/	7.9µM*	/
CC1(C(=O)Nc2ccc3c(c2)OCO3)CC1(Cl)Cl (stereo unspecified)	15%	19%	-12%	13%	/	/
CC(C)(C)C(=O)Nc1cccc(C(=O)OCc2cc(=O)n3nc(C4CCCCC4)sc3n2)c1	/	/	-2%	/	/	/
CCCN(Cc1cccs1)C(=O)Nc1cc(Cl)ccc1C	/	/	-1%	/	/	/
COc1cc(/C=C/c2ccc3cccc(OC)c3n2)c(OC(C)=O)c([N+](=O)[O-])c1	1%	4%	-4%	-8%	-65%	-1%
CCCCC(=O)NC(=S)Nc1cccc(C(=O)O)c1	28%	20%	24µM*	9%	/	-1%
O=C(c1ccccc1)[C@H]1[C@H](c2ccccc2)[C@@]2(N=C(c3ccccc3)OC2=O)C2c3ccccc3C=NN21 (stereo partly specified)	4µM*	4.5µM*	?	6%	?	-1%
CC(C)Oc1ccc(CNC(=O)Nc2ccc3c(c2)N(C)C(=O)c2ccccc2S3)cc1	/	/	0%	/	/	/
Cc1cccc(NC(=O)CSc2nnc(-c3n[nH]c4ccccc34)o2)c1	19%	23%	1%	7%	?	3%
Cc1ccc(NC(=S)NNC(=O)c2cccc([N+](=O)[O-])c2)cc1Cl	1%	-2%	19µM*	-6%	/	/
Cc1nn(CC(=O)NCC(C)c2ccccc2)c(=O)c2cc3ccccc3n12 (stereo unspecified)	/	/	-1%	/	6%	/
Cc1ccc(-c2nc(C)c(C(=O)O)s2)cc1	-14%	?	4.8µM*	?	/	-2%
O=C(O)CNc1ncccc1[N+](=O)[O-]	2%	2%	0%	0%	3%	-1%
O=C(COc1ncnc2scc(-c3ccccc3)c12)NCCN1C(=O)CSC1=O	0%	1%	0%	3%	7%	0%
O=C(Nc1cccc(S(=O)(=O)NC2=NCCC2)c1)c1ccc(OC(F)F)cc1	-3%	0%	11µM*	0%	/	/

Screens as filed in PubChem.
